Compound activity deposited in PubChem by several laboratories.
PostGolgi yeast – growth inhibition of a yeast mutant, post-Golgi transport screen | inhibition, % at 10 µM | post-Golgi transport phenotypic cell assay | 98,000 compounds, 0.9% hits;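 also: yeast cells grown in 1536-well plates; yeast grown about 18 h at 30C before absorbance read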
D1 mod – allosterically modulates the human D1 dopamine receptor. P21728. HEK293 D1, CRE-luciferase, dopamine EC30 potentiation; actives deviate in either direction. B-score at 10 µM. 58,000 compounds, 5.9% hits. AID 641;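 active = luminescence count or its row- and column-corrected plate score outside the 99.7% band of the plate's sample wells, on either side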
Cav32 inh – blocks human Cav3.2 T-type calcium channel. O95180. Cav3.2-expressing cells, Fluo-4 calcium fluorescence FDSS; hits give low values. B-score at 10 µM. 100,000 compounds, 4% hits. AID 449739;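 active = single-dose well whose peak fluorescence ratio is a statistical outlier from its plate by either plate-standardised score or position-corrected B-score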
DAT uptake mod – human DAT dopamine uptake with cocaine, either direction; Q01959; LLC-PK1 hDAT cells, [14C]-dopamine uptake with cocaine IC80; actives deviate in either direction; B-score at 10 µM; 110,000 compounds, 1.3% hits; AID 449768;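 active = Z score or B-score, a plate-position-corrected score, falls beyond the plate's 99.7% confidence bounds, in either direction; inactive = both scores lie inside the 99.7% bounds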;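 also: scored against the spread of the other compound wells on the same plate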
PLAP activator – activators of human placental alkaline phosphatase; P05187; purified PLAP enzyme, luminescent substrate read-out; hits give high values; activation fold at 20 µM; 96,000 compounds, 1.2% hits; AID 696; in the data active = activation fold above about 2
Target sequence (P05187 whole entry, looked up): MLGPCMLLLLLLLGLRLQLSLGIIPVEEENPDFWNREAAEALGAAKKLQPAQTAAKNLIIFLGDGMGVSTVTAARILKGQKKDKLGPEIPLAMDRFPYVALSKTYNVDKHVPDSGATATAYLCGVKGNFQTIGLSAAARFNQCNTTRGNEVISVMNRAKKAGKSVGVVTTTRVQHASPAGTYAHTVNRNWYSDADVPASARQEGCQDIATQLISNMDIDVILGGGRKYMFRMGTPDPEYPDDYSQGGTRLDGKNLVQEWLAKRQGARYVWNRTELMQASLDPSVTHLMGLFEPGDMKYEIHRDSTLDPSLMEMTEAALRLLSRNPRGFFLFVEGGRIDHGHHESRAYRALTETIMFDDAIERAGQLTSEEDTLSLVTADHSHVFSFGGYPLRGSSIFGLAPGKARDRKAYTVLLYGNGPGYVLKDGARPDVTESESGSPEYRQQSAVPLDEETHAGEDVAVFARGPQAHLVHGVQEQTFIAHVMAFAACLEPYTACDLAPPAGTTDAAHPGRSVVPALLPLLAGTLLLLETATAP
PostGolgi ctrl – inhibits growth of the yeast control strain; 98,000 compounds, 5% hits; AID 738; inhibition, % at 10 µM; efflux-deficient yeast background strain, growth absorbance A615, 16 h
An asterisk follows results filed as active. The list is not random: actives were taken first. Their share in the collection is about 12%. Rule as the data show it, unless noted: active = inhibition above about 30%; inactive = the rest.

Screening CCC(C)(C)n1nnnc1C(c1ccncc1)N1CCC(Cc2ccccc2)CC1 (stereo not drawn) returned PostGolgi yeast 2.1, Cav32 inh -3.7*, DAT uptake mod 0.00549, PLAP activator 1.7 and PostGolgi ctrl 13.7.
N#Cc1c(C(F)(F)F)cc(-c2ccccc2Cl)[nH]c1=O was read as PostGolgi yeast -18.3, Cav32 inh -2.62*, DAT uptake mod 0.0895, PLAP activator 1.5 and PostGolgi ctrl 26.3.
O=c1cc(N2CCCCC2)c(-c2ccccc2)nn1Cc1ccccc1Cl was read as PostGolgi yeast -3.8, DAT uptake mod 0.488, PLAP activator 1.2 and PostGolgi ctrl 43.9*.
For O=C(CSCC(=O)N1CCCCC1)Nc1nc(-c2cccs2)cs1 the results were PostGolgi yeast -2.4, D1 mod -2.04, Cav32 inh -3.67*, DAT uptake mod 0.0707, PLAP activator 1 and PostGolgi ctrl 20.1.
`O=C(CCCc1cccs1)N1CCN(S(=O)(=O)c2ccccc2Br)CC1` gave PostGolgi yeast -13.1, D1 mod -0.0361, PLAP activator 1.2 and PostGolgi ctrl 13.6.
For Cn1cc(-c2nc3ccccc3[nH]2)c2ccccc21 the results were PostGolgi yeast 0.0, D1 mod -4.12*, Cav32 inh 0.733, DAT uptake mod 1, PLAP activator 0.9 and PostGolgi ctrl 8.8.
CCC(=O)N1CCN(c2ccccc2NC(=O)COc2cc(C)ccc2C(C)C)CC1 was read as PostGolgi yeast -5.2, D1 mod -1.9, Cav32 inh -7.05*, DAT uptake mod -1.22, PLAP activator 1.6 and PostGolgi ctrl 22.2.
`O=C(CCN1c2ccccc2Sc2ccccc21)OCC(=O)N1CCN(C(=O)c2ccco2)CC1` gave PostGolgi yeast -5.9, D1 mod 0.123, Cav32 inh 0.278, DAT uptake mod -1.07, PLAP activator 1.5 and PostGolgi ctrl 13.1.
For CCOC(=O)C(CO)(NC(C)=O)C(=O)OCC the results were PostGolgi yeast 7.3, D1 mod 0.157, Cav32 inh -1.78, DAT uptake mod 0.324, PLAP activator 1.1 and PostGolgi ctrl -1.2.
For COc1ccc2nc(NC(=O)c3cc(C)oc3C)sc2c1 the results were Cav32 inh -0.0399 and DAT uptake mod 0.786.
For COC(=O)c1[nH]c2ccccc2c1NC(=O)CN1CCN(C/C=C/c2ccccc2)CC1 the results were PostGolgi yeast -1.3, D1 mod -0.726, Cav32 inh 0.0315, DAT uptake mod -0.736, PLAP activator 1.8 and PostGolgi ctrl -4.1.
For c1coc(C2Nc3cccc4cccc(c34)N2)c1 the results were PostGolgi yeast 17.1, D1 mod -0.287, DAT uptake mod -0.0328, PLAP activator 1.1 and PostGolgi ctrl 4.7.
Screening O=C(CSc1nnc(-c2ccc(O)cc2)n1Cc1ccco1)c1cccs1 returned PostGolgi yeast 6.0, D1 mod 0.742, Cav32 inh 0.0267, DAT uptake mod 0.205, PLAP activator 1.2 and PostGolgi ctrl -2.3.
For CCCCCCCC(=O)N/N=C(\C)c1cccnc1 the results were Cav32 inh 0.354 and DAT uptake mod -0.443.
For O=c1oc2ccccc2cc1NCc1ccccc1O the results were PostGolgi yeast 0.8, D1 mod -0.471, Cav32 inh -5.22*, DAT uptake mod -0.052, PLAP activator 1 and PostGolgi ctrl 10.7.
For CCOC(=O)C1=C(C)NC(C)=C(C(=O)OCC)C1c1sccc1C the results were PostGolgi yeast -7.4, Cav32 inh -4.1, DAT uptake mod 0.683, PLAP activator 1.1 and PostGolgi ctrl 38.3*.
Screening CCCCn1c(SCC(=O)N2CCOCC2)nnc1-c1cccs1 returned PostGolgi yeast -1.2, D1 mod 1.92, Cav32 inh 1.27, DAT uptake mod 0.416, PLAP activator 1.1 and PostGolgi ctrl 2.9.
CCN(CC)c1cnn(C/C(=N\OC)c2ccc(Cl)cc2)c(=O)c1Br was read as PostGolgi yeast -7.7, Cav32 inh -5.07*, DAT uptake mod -0.0575, PLAP activator 1.3 and PostGolgi ctrl 23.9.
Screening Cc1ccc(-c2noc(CCC(=O)NCCCN3CCN(c4cccc(Cl)c4)CC3)n2)cc1 returned PostGolgi yeast -6.5, D1 mod -3.93*, Cav32 inh -0.0838, DAT uptake mod -0.0713, PLAP activator 1.6 and PostGolgi ctrl 14.9.
COc1ccccc1OCC(=O)N1CCN(c2ccccc2OC)CC1 was read as PostGolgi yeast -6.0, D1 mod -0.303, Cav32 inh -2.11, DAT uptake mod 0.39, PLAP activator 1.2 and PostGolgi ctrl 17.8.
For CC(C)Nc1nc2n(c(=O)n1)CCN2C(C)C the results were PostGolgi yeast 2.8, D1 mod 0.0961, Cav32 inh 0.825, DAT uptake mod -0.183, PLAP activator 1.1 and PostGolgi ctrl 2.5.
For Cc1ccc(S(=O)(=O)NC(CC(C)C)C(=O)Oc2ccc3c4c(c(=O)oc3c2)CCC4)cc1 (stereo not drawn) the results were PostGolgi yeast 60.2*, Cav32 inh -2.46, DAT uptake mod -0.101, PLAP activator 1.2 and PostGolgi ctrl 16.3.
For O=C(CSCc1cccc(Br)c1)N/N=C/c1ccc2c(c1)OCO2 the results were PostGolgi yeast 5.4, Cav32 inh -5.4*, DAT uptake mod -0.868, PLAP activator 1.1 and PostGolgi ctrl 11.5.
Screening COCCCNC(=O)C1CCCN(C(=O)Nc2ccc(OC)cc2)C1 (stereo not drawn) returned PostGolgi yeast -1.6, D1 mod 0.125, Cav32 inh -0.122, DAT uptake mod -0.872, PLAP activator 1.2 and PostGolgi ctrl -6.8.
C=CCn1c(=O)c2ccccc2n2c(SCc3nc4ccccc4s3)nnc12 was read as PostGolgi yeast -14.8, Cav32 inh 0.625, DAT uptake mod 3.56*, PLAP activator 0.9 and PostGolgi ctrl -1.8.
Screening CCOC(=O)c1nc[nH]c1C returned PostGolgi yeast 1.3, Cav32 inh -0.254, DAT uptake mod -0.299, PLAP activator 0.7 and PostGolgi ctrl -3.8.
`CCC(Sc1nc2c(cnn2-c2ccccc2)c(=O)[nH]1)C(=O)OC` (stereo not drawn) gave PostGolgi yeast -6.6, D1 mod -1.44, Cav32 inh 0.434, DAT uptake mod -0.187, PLAP activator 0.9 and PostGolgi ctrl 6.8.
CC(C)C[C@H](NC(=O)c1[nH]cnc1C(=O)N[C@@H](C)c1ccccc1)C(=O)OCc1ccccc1 was read as Cav32 inh -2.6 and DAT uptake mod -0.856.
For Cc1nn(CCc2n[nH]c(=S)n2C2CCCCC2)c(C)c1Br the results were PostGolgi yeast 12.2, Cav32 inh -0.101, DAT uptake mod -0.738, PLAP activator 1.1 and PostGolgi ctrl 10.9.
For Cc1ccc(C(=O)c2ccc([N+](=O)[O-])cc2)cc1 the results were PostGolgi yeast 4.4, Cav32 inh -0.379, DAT uptake mod -0.386, PLAP activator 0.8 and PostGolgi ctrl 7.0.
Cc1cc(C)c(Cc2c(C)nc3c(C(=O)NCc4ccco4)cnn3c2C)c(C)c1 was read as PostGolgi yeast 11.7, Cav32 inh -0.079, DAT uptake mod 0.421, PLAP activator 1.3 and PostGolgi ctrl 43.5*.
